PubChem BioAssay (NCATS)
Results filed as inconclusive are left out. Calls of active or inactive are those of the source. Unless noted, calls follow the shape of the dose curve; as a rule, active = well fitted curve in either direction with a large enough effect (not every such curve was filed as active); inconclusive = small, poorly fitted or top-dose-only effect, or another doubt; inactive = flat fitted curve, though single readings scatter.

What was measured:
[1] = AP1 Signaling Pathway (AID 357); conditions: ME-180 AP-1-bla reporter, EGF-induced, beta-lactamase ratio, 5 h; at 17.2 µM (top of the series) unless noted;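 also: ME-180 reporter cells stimulated with EGF at its EC50 level; % is scaled to controls: 0 for no effect and ±100 for the full control effect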
In short: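 Cells are seeded overnight, exposed to compound titrations and an EC50 level of EGF for 5 hours at 37 °C, then loaded with CCF4 dye for 2.5 hours. Beta-lactamase activity under the AP-1 element is read as a blue/green ratio.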

[2] = Stat Signaling Pathway (AID 446);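 also: ME-180 cervical cancer cells given 40 pM IL-6 alongside compound; SIE-controlled beta-lactamase reporter measured as 460/530 nm FRET emission ratio; % is scaled to controls: 0 for no effect and ±100 for the full control effect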
In short: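 ME-180 cells carrying a SIE-driven beta-lactamase reporter are stimulated with 40 pM IL-6 for 5 h at 37C in the presence of compound. The 460/530 nm FRET substrate ratio is read after 2.5 h at RT. Data are normalised to 300 pM IL-6 and to 125 nM JAK inhibitor controls.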

[3] = molecular target: Glucocorticoid receptor (Homo sapiens) (UniProt P04150); test: GR-GFP Redistribution (AID 450;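 active = compounds whose dose series gives a full or clear partial fitted curve of increased nuclear translocation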; also: potency is read from the fitted curve at half-maximal effect); conditions: U2OS GR-GFP nuclear translocation, laser cytometry, 2 h
[4] = NFAT Signaling Pathway (AID 444); conditions: Jurkat NFAT-bla M1, carbachol, beta-lactamase ratio, 5 h; at 17.2 µM (top of the series) unless noted;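 also: carbachol stimulus at about its EC50 of 1 µM final; % is scaled to controls: 0 for no effect and ±100 for the full control effect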
In short: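 Jurkat cells with NFAT-driven β-lactamase reporter and co-expressed M1 receptor, stimulated with carbachol (final 1 uM, ~EC50), compound titration, 5 h at 37 °C. CCF4 loaded 1 h at RT; 460/530 nm ratio gave %activity and AC50.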

[5] = molecular target: Mitogen-activated protein kinase 10 (Mus musculus) (UniProt Q61831); test: JNK3 AlphaScreen Assay (AID 530);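 also: kinase came from lysate of stimulated human HepG2 cells; signal reports phosphorylation of biotinylated GST-cJun 1-79 at Ser73 with 10 µM ATP; % is scaled to controls: 0 for no effect and ±100 for the full control effect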
In short: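 Pre-activated (IL-1β/TNFα) JNK3 in HepG2 lysates phosphorylates biotin-GST-cJun(1-79), 10 uM ATP; anti-phospho-cJun(Ser73) AlphaScreen read at room temperature, pH 7.6 Tris buffer. Compounds pre-incubated 15 min as titrations.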

[6] = molecular target: 3',5'-cyclic-AMP phosphodiesterase 4B (Homo sapiens) (UniProt Q07343); test: qHTS Assay for Inhibitors of PDE-IV (AID 607; active = well fitted activation curve with a large enough effect in the main read-out, with a control signal flat, not every such curve was filed as active; also: % of control where 0% means no effect)
In short: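 HEK293 ACTOne cells with CNG channel (1000/well), endogenous PDE4; membrane potential dye, compounds up to 22.9 uM final. Fluorescence Ex 535/Em 590; RO 20-1724 (100 uM final) as reference.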

[7] = molecular target: Guanine nucleotide-binding protein G(i) subunit alpha-1 (Homo sapiens) (UniProt P63096); test: qHTS Assay for Inhibitors of RGS12 GoLoco Motif Activity (Green Fluorophore) (AID 879; active = well fitted curve in the direction sought with a large enough effect; an effect the other way counts as inactive or inconclusive;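 also: 0% = labeled peptide with Gαi1 and full inhibition = labeled peptide alone without protein; negative values mean loss of peptide binding seen as reduced polarization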)
In short: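 Fluorescence polarization assay: 50 nM Gαi1 with 10 nM FITC-labeled RGS12 GoLoco peptide in 10 mM Tris pH 7.5, 150 mM NaCl, 0.1 mM GDP, 0.05% NP40, 10 min at room temperature with compound.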

[8] = molecular target: Cytochrome P450 3A4 (Homo sapiens) (UniProt P08684); test: qHTS Assay for Activators of Cytochrome P450 3A4 (AID 885; active = well fitted curve in the direction sought with a large enough effect; an effect the other way counts as inactive or inconclusive; also: nearly all actives have a fitted effect of over 65% in size)
In short: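 Human CYP3A4 (20 nM) with Luciferin-PPXE at 25 uM (its KM) in 200 mM KPO4; 10 min compound preincubation, then NADPH regeneration and 60 min reaction at RT. Luciferin read by luminescence; normalized to 57 uM ketoconazole full inhibition.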

[9] = qHTS Assay for Identification of Small Molecule Antagonists for NFkB Signaling Pathway (AID 895; active = well fitted inhibition curve with a large enough effect in the signal ratio, with a control signal flat, not every such curve was filed as active; the % refers to the signal ratio; also: % is scaled to controls: 0 for no effect and ±100 for the full control effect)
In short: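 ME-180 NFkB-bla cells (beta-lactamase under NFkB response element), plated overnight, treated with compound then 10 pM TNF alpha (about EC50) for 5 hrs at 37 C. LiveBLAzer FRET read at 460/530 nm emission, 405 nm excitation.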

[10] = qHTS Assay for Identification of Small Molecule Agonists for Thrombopoietin (TPO) Signaling Pathway (AID 917; active = well fitted curve in the direction sought with a large enough effect; an effect the other way counts as inactive or inconclusive; also: % is scaled to controls: 0 for no effect and ±100 for the full control effect)
In short: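 Murine Ba/F3 cells stably expressing human TPO receptor and a Glycoprotein IIb promoter–luciferase reporter were IL-3-starved overnight, then treated with compounds plus TPO (26 pM final, its EC50) for 24 hrs at 37 C; luminescence was read.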

[11] = molecular target: Pyruvate kinase (Leishmania mexicana) (UniProt Q27686); test: qHTS Validation Assay for Inhibitors of Leishmania Mexicana Pyruvate Kinase (AID 945; active = well fitted curve in the direction sought with a large enough effect; an effect the other way counts as inactive or inconclusive;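 also: 0% = DMSO only neutral control wells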)
In short: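 qHTS eight-point titrations against 0.2 nM LmPYK (E451W) in imidazole buffer pH 7.2 with 0.5 mM PEP, 0.1 mM ADP; 1 h, room temperature. Readout: PKLight luminescence, normalized to neutral DMSO wells.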

[12] = molecular target: Pyruvate kinase PKM (Homo sapiens) (UniProt P14618); test: qHTS Assay for Activators of Human Muscle Pyruvate Kinase (AID 954; active = well fitted curve in the direction sought with a large enough effect, not every such curve was filed as active;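 also: 0% = uninhibited enzyme and -100% = no enzyme or full thiadiazolimine inhibition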)
In short: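 Purified human PKM2 (0.1 nM) with 0.5 mM PEP (Km) and 0.1 mM ADP in 50 mM imidazole pH 7.2, KCl, MgCl2, 1 h at room temperature; ATP formed read by coupled luciferase luminescence. Normalized to no-enzyme/110 uM thiadiazolimine inhibition; 0.3 nM enzyme column for activation.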

[13] = molecular target: Alpha-galactosidase (Coffea arabica) (UniProt Q42656); test: Counterscreen for Glucocerebrosidase Inhibitors: qHTS Assay for Coffee Bean alpha-Galactosidase at pH 4.5 (AID 957; active = well fitted curve in the direction sought with a large enough effect; an effect the other way counts as inactive or inconclusive;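 also: plate controls were enzyme alone for no effect and no enzyme for full effect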)
In short: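 Coffee bean enzyme (2 nM) with 80 uM 4-methylumbelliferyl alpha-D-galactopyranoside in 50 mM citric acid, 0.005% Tween-20, pH 4.5, 20 min at room temperature; compounds 0.7 nM–77 uM. Stopped at pH 10, fluorescence 365/440 nm; AC50 from Hill fits.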

[14] = molecular target: Alpha-galactosidase A (Homo sapiens) (UniProt P06280); test: Counterscreen for Glucocerebrosidase Inhibitors: qHTS Assay for Human alpha-Galactosidase at pH 4.5 (AID 992; active = well fitted curve in the direction sought with a large enough effect; an effect the other way counts as inactive or inconclusive; also: 0% is about no effect)
In short: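 Human enzyme (2 nM) with 80 uM 4-methylumbelliferyl alpha-D-galactopyranoside in 50 mM citric acid, 0.005% Tween-20, pH 4.5, 20 min at room temperature. Compounds 0.7 nM–77 uM; fluorescence Ex 365/Em 440 after pH 10 stop; AC50 from Hill fits.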

[15] = molecular target: alpha-glucosidase (Oryza sativa, rice) (UniProt Q653V4); test: Counterscreen for Glucocerebrosidase Inhibitors: qHTS Assay for Rice alpha-Glucosidase at pH 5.0 (AID 997; active = well fitted curve in the direction sought with a large enough effect; an effect the other way counts as inactive or inconclusive;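 also: 0% = full activity with enzyme and -100% = basal without enzyme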)
In short: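 Rice alpha-glucosidase (4 nM final) with 400 uM 4-methylumbelliferyl-alpha-D-glucopyranoside in citrate buffer pH 5.0, 20 min at room temperature, stopped at pH 10; fluorescence 365/440 nm, compounds 0.7 nM–77 uM, AC50 from Hill fits.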

[16] = molecular target: Alpha-galactosidase (Coffea arabica) (UniProt Q42656); test: Counterscreen for Glucocerebrosidase Inhibitors: qHTS Assay for Coffee Bean alpha-Galactosidase at pH 5.9 (AID 998; active = well fitted curve in the direction sought with a large enough effect; an effect the other way counts as inactive or inconclusive;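 also: plate controls were uninhibited enzyme for no effect and no-enzyme basal signal for full effect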)
In short: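 Green coffee bean enzyme (2 nM) with 4-methylumbelliferyl alpha-D-galactopyranoside (80 uM) in 50 mM citric acid, 0.005% Tween-20, pH 5.9, 20 min at room temperature; compounds 0.7 nM–77 uM. Stopped at pH 10, fluorescence Ex365/Em440; Hill-fit AC50.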

[17] = qHTS Assay for Identification of Small Molecule Agonists for Hypoxia Response Element Signaling Pathway (AID 914; active = well fitted activation curve with a large enough effect in the signal ratio, with a control signal flat, not every such curve was filed as active; the % refers to the signal ratio; also: % of control where 0% means no effect); conditions: ME-180 (cervical carcinoma) HRE-bla reporter, beta-lactamase ratio, CoCl2, 17 h; activation: active compounds read high
In short: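 Positive modulation of EC50 CoCl2-induced hypoxia response element signaling is measured in ME-180 cells with a beta-lactamase reporter. Compounds are titrated, incubation runs 17 hours, and %Activity derives from the blue/green ratio.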

[18] = molecular target: Ubiquitin carboxyl-terminal hydrolase 1 (Homo sapiens) (UniProt O94782); test: Inhibitors of USP1/UAF1: Pilot qHTS (AID 504865; active = well fitted curve in the direction sought with a large enough effect; an effect the other way counts as inactive or inconclusive;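 also: rhodamine fluorescence freed from ubiquitin-rhodamine substrate followed over time; top concentration of the series differs between compounds; % is scaled to controls: 0 for no effect and ±100 for the full control effect; nearly all actives have a fitted effect of over 35% in size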)
In short: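 USP1/UAF1 complex (1nM) preincubated with compound 15 min at room temperature, then Ub-Rho substrate (150nM final) added. Fluorescence read kinetically at 480/540 nm, 6 reads every 60 seconds. Buffer: 50mM HEPES pH 7.8, 0.5mM EDTA, 0.1 mg/ml BSA, 1mM TCEP, 0.01% Tween-20.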

[19] = molecular target: Glucocorticoid receptor (Homo sapiens) (UniProt P04150); test: GR-EFC Redistribution (AID 451; calls by dose curve; also: potency is read from the fitted curve at half-maximal effect); conditions: CHO-K1 GR-EFC translocation, beta-gal luminescence, 2 h
In short: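 CHO-K1 cells expressing nuclear EA and GR-ED fragments of b-gal; compounds titrated up to 46 uM final, 2 h at 37 C. GR nuclear translocation read as complemented b-gal luminescence after 1 h RT detection.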

Chain of 3',5'-cyclic-AMP phosphodiesterase 4B (Homo sapiens) (Q07343 whole entry, looked up): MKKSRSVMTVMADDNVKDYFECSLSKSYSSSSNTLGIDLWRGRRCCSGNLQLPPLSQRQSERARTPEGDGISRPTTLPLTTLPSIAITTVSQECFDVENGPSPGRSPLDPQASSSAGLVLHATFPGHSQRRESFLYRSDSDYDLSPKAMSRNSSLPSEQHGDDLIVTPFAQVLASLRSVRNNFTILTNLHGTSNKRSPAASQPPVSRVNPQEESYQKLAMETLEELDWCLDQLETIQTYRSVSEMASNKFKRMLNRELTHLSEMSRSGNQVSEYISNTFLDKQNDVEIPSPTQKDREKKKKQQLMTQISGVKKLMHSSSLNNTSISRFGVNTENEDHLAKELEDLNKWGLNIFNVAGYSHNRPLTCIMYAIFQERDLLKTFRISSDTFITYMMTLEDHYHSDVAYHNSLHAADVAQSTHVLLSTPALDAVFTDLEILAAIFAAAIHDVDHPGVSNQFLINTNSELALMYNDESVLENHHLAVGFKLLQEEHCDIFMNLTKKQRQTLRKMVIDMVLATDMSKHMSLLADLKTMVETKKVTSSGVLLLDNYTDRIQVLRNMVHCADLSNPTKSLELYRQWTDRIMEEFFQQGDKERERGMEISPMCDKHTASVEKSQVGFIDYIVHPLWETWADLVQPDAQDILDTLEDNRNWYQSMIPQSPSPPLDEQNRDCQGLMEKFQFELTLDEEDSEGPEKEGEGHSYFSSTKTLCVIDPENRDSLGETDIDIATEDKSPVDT
Chain of Glucocorticoid receptor (Homo sapiens) (P04150 whole entry, looked up, the tested form may be a part): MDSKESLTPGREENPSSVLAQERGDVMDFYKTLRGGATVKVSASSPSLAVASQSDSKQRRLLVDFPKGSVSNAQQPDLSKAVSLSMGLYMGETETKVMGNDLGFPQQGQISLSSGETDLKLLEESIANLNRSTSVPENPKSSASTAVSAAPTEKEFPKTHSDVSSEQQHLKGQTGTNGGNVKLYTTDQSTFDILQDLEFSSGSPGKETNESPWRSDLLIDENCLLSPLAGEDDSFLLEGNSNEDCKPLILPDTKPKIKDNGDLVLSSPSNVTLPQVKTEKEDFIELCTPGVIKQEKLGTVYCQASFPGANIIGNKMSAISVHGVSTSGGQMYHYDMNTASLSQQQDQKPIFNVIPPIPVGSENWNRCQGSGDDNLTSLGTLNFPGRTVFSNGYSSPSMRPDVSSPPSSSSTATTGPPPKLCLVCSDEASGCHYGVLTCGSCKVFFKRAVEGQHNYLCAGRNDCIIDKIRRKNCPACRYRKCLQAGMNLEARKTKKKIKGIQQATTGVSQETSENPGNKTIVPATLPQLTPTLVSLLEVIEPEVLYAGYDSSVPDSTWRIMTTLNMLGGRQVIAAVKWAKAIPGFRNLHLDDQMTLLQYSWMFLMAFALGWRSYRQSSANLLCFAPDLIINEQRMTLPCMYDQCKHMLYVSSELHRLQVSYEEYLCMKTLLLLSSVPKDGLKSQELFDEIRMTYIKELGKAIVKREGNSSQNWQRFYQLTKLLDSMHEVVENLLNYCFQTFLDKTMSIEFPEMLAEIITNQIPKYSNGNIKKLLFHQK
Chain of Alpha-galactosidase (Coffea arabica) (Q42656 whole entry, looked up): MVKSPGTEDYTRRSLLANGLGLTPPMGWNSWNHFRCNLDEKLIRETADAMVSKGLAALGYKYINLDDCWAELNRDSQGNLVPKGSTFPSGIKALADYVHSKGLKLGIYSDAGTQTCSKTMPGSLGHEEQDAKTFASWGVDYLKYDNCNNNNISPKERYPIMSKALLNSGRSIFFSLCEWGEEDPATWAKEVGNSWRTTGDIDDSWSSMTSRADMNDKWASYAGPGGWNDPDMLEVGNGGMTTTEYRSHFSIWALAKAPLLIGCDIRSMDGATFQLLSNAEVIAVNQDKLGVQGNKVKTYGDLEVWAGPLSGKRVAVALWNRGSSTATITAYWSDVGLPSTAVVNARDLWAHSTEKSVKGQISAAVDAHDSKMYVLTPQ
Chain of Alpha-galactosidase A (Homo sapiens) (P06280 whole entry, looked up): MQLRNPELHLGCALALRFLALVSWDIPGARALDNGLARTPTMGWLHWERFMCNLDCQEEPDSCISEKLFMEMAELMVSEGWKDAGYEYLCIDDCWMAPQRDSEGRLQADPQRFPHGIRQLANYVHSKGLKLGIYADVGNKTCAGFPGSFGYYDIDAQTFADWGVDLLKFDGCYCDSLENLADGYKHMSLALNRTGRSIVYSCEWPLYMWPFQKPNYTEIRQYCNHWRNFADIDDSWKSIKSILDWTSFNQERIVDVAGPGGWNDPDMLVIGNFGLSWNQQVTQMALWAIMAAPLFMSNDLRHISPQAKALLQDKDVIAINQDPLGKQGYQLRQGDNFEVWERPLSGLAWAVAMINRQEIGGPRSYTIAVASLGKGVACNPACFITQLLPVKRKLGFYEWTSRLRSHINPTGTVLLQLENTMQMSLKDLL
Chain of Pyruvate kinase PKM (Homo sapiens) (P14618 whole entry, looked up): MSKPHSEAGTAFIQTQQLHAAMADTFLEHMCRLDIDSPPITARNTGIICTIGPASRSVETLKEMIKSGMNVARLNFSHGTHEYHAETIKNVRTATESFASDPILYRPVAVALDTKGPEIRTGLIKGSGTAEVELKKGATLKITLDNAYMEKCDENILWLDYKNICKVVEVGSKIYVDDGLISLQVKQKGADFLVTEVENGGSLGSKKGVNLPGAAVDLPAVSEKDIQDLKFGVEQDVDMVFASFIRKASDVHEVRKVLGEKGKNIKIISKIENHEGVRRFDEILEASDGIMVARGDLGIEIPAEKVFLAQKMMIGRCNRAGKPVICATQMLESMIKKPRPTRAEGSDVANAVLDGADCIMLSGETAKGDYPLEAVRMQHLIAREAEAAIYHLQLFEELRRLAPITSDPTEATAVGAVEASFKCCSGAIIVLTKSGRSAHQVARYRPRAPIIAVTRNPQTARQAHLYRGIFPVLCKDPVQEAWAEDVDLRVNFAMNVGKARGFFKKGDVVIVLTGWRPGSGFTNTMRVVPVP
Chain of Pyruvate kinase (Leishmania mexicana) (Q27686 2-499 E452W): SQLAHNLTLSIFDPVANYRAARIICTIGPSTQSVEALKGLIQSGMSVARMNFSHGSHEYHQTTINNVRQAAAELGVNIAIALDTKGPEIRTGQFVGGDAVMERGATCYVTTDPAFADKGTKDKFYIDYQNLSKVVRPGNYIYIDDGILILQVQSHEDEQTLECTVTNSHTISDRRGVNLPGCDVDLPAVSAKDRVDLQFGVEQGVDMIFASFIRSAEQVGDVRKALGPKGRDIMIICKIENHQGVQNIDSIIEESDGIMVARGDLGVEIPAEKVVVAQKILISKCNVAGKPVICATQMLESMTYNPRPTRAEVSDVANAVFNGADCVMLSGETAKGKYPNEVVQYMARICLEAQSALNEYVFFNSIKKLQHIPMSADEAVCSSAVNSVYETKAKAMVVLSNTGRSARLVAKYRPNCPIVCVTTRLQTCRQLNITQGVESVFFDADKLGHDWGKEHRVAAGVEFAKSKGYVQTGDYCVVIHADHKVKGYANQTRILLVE
Chain of Cytochrome P450 3A4 (Homo sapiens) (P08684 whole entry, looked up): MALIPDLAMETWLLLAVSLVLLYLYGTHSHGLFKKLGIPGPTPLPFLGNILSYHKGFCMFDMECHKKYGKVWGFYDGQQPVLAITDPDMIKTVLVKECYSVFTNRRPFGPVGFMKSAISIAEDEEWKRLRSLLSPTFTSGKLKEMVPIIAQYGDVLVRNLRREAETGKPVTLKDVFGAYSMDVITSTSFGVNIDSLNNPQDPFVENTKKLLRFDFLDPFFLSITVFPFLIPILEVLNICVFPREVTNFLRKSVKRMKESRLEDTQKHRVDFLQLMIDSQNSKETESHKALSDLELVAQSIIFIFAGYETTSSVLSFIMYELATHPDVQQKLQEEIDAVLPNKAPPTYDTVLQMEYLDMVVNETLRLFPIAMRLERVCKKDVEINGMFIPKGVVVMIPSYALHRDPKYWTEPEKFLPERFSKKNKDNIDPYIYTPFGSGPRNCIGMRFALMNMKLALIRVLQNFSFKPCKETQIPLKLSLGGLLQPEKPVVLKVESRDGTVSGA
Chain of Ubiquitin carboxyl-terminal hydrolase 1 (Homo sapiens) (O94782 whole entry, looked up): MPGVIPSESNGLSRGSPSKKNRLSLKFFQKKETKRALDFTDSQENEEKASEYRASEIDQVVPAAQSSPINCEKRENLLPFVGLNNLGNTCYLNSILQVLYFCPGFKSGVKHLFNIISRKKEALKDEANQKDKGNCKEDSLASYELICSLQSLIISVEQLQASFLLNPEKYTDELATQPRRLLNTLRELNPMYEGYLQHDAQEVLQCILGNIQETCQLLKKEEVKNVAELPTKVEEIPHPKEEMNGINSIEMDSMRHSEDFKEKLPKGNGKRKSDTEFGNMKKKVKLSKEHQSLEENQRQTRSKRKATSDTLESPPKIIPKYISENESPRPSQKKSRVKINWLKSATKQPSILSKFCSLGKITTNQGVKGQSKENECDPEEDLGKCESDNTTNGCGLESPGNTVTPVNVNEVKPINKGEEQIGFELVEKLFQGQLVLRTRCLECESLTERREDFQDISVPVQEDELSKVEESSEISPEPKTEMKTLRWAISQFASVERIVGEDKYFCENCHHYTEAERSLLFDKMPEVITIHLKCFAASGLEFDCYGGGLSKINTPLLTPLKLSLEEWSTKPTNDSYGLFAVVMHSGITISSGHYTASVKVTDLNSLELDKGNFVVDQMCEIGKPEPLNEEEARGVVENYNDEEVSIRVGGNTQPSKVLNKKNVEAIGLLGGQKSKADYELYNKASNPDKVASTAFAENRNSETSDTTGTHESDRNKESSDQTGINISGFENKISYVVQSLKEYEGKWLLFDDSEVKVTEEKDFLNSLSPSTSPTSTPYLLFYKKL
Chain of Guanine nucleotide-binding protein G(i) subunit alpha-1 (Homo sapiens) (P63096 whole entry, looked up): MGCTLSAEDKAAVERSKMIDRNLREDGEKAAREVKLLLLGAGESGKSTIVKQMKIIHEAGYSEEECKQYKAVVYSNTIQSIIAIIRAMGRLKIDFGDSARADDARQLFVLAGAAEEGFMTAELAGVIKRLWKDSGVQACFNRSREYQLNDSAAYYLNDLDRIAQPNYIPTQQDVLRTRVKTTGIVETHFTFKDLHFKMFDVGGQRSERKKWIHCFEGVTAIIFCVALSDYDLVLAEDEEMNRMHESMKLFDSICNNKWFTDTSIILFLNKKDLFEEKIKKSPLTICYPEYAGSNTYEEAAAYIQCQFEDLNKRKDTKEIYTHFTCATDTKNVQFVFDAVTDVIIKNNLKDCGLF

CCN(CC)CCCNC(=O)c1c(O)c2ccccc2n(Cc2ccccc2)c1=O
inactive: activity change, negative = inhibition [1] 27.1% | outcome [2] | Potency [3] > 20.6 µM

C[N+]1(C)CCO[C@@](O)(c2ccc(-c3ccc([C@]4(O)C[N+](C)(C)CCO4)cc3)cc2)C1
inactive: activity change, negative = inhibition [1] -2.41% [at 38 µM] | activity change, negative = inhibition [4] -10.8% [at 38 µM] | outcome [2] | Potency [3] > 46 µM | outcome [5] | outcome [6] | Potency [7] | Potency [8] | Potency [9] | outcome [10] | Potency [11] | outcome [12] | outcome [13] | outcome [14] | outcome [15] | outcome [16]

C/C(Cl)=C/CC1(CN2CCCC2=O)C(=O)NC(=O)NC1=O
inactive: activity change, negative = inhibition [1] -3.48% | activity change, negative = inhibition [4] 1.12% | outcome [2] | Potency [3] > 20.6 µM | activation [17] 3.38%

CC1(C)CC(n2[nH]c(=O)c3c2NC(=O)CSC3c2ccccc2)CCO1 (configuration not stated)
inactive: activity change, negative = inhibition [1] 0.712% | activity change, negative = inhibition [4] -1.52% | outcome [2] | Potency [3] > 20.6 µM | activation [17] 18.8%

O=C1CC[C@]2(O)[C@H]3Cc4ccc(O)c5c4[C@@]2(CCN3CC2CC2)[C@@H]1O5
inactive: activity change, negative = inhibition [1] 3.41% | activity change, negative = inhibition [4] 9.93% | outcome [2] | outcome [5] | outcome [6] | Potency [18]

CC1CCC(C(C)C)C(OP(N)(=O)c2ccccc2)C1 (configuration not stated)
inactive: activity change, negative = inhibition [1] -1.85% | activity change, negative = inhibition [4] 16.1% | outcome [2] | Potency [3] > 20.6 µM | activation [17] -7.02%

CNCCc1nc(N)n[nH]1
inactive: activity change, negative = inhibition [1] 16.9% | activity change, negative = inhibition [4] -10.7% | outcome [2] | Potency [3] > 20.6 µM | activation [17] 12.1%

CC[C@H](CO)NC(=O)[C@@H]1C=C2c3cccc4[nH]cc(c34)C[C@@H]2N(C)C1
inactive: activity change, negative = inhibition [1] 2.51% [at 38 µM] | activity change, negative = inhibition [4] -0.886% [at 38 µM] | outcome [2] | Potency [3] > 46 µM | Potency [19] > 46 µM | outcome [5] | outcome [6] | outcome [10] | Potency [11] | outcome [12] | outcome [13] | outcome [14] | outcome [15] | outcome [16]

CCCCOCCCn1c(N)c(C(=O)OCCOC)c2nc3ccccc3nc21
inactive: activity change, negative = inhibition [1] -2.11% | outcome [2] | Potency [3] > 20.6 µM
